ChEMBL document CHEMBL1961873, “Compounds: GSK PKIS; Assays: Nanosyn kinase panel” (2012)
Values joined by “and” are separate entries in the source; they are usually repeats but may differ in a detail not shown here. Equal values may be shown once.

How the values were obtained:
[1] = target: Serine/threonine-protein kinase pim-2 (Homo sapiens) (UniProt Q9P1W9); conditions: at 1 µM;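 also: each value is a mean of the inhibition measurements against the kinase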
[2] = target: Serine/threonine-protein kinase pim-3 (Homo sapiens) (UniProt Q86V86); conditions: at 0.1 µM
[3] = target: Serine/threonine-protein kinase pim-3 (Homo sapiens) (UniProt Q86V86); conditions: at 1 µM
[4] = target: T1, MAP kinase-activated protein kinase 5 (Homo sapiens) (UniProt Q8IW41); conditions: at 0.1 µM
T1 sequence (whole entry): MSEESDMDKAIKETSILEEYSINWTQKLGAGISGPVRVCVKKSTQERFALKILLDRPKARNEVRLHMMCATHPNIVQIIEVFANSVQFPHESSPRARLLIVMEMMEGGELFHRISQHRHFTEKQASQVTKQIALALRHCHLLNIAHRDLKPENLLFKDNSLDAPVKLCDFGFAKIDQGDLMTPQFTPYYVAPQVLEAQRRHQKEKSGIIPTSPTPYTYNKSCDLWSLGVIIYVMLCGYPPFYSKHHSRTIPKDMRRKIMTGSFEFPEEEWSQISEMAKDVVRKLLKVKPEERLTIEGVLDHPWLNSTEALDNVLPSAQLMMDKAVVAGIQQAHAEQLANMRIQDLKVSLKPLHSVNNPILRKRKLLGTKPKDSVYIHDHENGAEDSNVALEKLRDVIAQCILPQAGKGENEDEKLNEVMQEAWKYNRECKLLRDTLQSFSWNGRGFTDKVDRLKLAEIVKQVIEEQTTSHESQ

[5] = target: T1, MAP kinase-activated protein kinase 5 (Homo sapiens); conditions: at 1 µM
[6] = target: Serine/threonine-protein kinase SIK1 (Homo sapiens) (UniProt P57059); conditions: at 0.1 µM
[7] = target: Serine/threonine-protein kinase SIK1 (Homo sapiens) (UniProt P57059); conditions: at 1 µM
[8] = target: Serine/threonine-protein kinase SIK2 (Homo sapiens) (UniProt Q9H0K1); conditions: at 0.1 µM
[9] = target: Serine/threonine-protein kinase SIK2 (Homo sapiens) (UniProt Q9H0K1); conditions: at 1 µM
[10] = target: T2, Serine/threonine-protein kinase TBK1 (Homo sapiens) (UniProt Q9UHD2); conditions: at 0.1 µM;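 also: values are the mean TBK1 inhibition, taken from the GSK PKIS screening data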
T2 sequence (whole entry): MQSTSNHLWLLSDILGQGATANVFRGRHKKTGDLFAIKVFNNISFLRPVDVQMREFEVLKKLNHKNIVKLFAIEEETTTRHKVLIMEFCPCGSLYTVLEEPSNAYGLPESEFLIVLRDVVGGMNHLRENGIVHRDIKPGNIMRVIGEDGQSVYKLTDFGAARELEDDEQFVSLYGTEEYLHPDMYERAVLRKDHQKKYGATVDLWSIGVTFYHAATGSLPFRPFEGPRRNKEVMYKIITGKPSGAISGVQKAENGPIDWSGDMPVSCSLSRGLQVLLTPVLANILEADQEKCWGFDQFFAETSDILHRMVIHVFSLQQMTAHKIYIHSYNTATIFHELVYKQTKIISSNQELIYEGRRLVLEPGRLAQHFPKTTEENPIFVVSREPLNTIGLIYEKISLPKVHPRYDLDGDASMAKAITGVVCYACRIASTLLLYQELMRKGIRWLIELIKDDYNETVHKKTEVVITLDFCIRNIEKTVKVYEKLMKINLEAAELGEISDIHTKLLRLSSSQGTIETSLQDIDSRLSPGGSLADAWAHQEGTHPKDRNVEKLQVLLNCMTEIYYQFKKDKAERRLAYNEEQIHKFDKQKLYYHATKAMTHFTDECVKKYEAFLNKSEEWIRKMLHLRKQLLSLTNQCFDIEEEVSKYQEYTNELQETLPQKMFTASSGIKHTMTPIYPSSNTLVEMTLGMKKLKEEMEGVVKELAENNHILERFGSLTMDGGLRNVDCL

Chain of Serine/threonine-protein kinase SIK1 (Homo sapiens) (P57059 whole entry): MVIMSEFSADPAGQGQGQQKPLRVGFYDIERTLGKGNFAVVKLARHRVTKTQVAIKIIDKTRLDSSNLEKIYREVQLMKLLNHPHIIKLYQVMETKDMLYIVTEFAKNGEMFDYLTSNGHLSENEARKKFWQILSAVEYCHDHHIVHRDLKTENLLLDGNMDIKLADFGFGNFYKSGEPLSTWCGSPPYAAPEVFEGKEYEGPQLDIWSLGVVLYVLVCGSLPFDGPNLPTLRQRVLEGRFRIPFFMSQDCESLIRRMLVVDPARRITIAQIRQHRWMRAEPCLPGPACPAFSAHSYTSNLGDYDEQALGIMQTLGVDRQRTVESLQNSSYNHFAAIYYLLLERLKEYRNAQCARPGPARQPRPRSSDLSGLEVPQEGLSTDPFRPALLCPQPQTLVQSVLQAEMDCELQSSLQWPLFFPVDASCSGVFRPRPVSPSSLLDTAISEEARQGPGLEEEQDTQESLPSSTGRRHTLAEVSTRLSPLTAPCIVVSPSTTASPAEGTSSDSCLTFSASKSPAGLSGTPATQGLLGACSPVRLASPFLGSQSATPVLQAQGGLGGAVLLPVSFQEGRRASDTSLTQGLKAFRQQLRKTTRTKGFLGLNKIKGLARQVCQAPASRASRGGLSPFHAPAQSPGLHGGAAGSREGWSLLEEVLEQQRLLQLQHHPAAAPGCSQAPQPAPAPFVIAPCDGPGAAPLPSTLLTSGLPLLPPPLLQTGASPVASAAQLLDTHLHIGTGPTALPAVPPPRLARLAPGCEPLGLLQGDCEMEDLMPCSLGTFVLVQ
Chain of Serine/threonine-protein kinase SIK2 (Homo sapiens) (Q9H0K1 whole entry, looked up): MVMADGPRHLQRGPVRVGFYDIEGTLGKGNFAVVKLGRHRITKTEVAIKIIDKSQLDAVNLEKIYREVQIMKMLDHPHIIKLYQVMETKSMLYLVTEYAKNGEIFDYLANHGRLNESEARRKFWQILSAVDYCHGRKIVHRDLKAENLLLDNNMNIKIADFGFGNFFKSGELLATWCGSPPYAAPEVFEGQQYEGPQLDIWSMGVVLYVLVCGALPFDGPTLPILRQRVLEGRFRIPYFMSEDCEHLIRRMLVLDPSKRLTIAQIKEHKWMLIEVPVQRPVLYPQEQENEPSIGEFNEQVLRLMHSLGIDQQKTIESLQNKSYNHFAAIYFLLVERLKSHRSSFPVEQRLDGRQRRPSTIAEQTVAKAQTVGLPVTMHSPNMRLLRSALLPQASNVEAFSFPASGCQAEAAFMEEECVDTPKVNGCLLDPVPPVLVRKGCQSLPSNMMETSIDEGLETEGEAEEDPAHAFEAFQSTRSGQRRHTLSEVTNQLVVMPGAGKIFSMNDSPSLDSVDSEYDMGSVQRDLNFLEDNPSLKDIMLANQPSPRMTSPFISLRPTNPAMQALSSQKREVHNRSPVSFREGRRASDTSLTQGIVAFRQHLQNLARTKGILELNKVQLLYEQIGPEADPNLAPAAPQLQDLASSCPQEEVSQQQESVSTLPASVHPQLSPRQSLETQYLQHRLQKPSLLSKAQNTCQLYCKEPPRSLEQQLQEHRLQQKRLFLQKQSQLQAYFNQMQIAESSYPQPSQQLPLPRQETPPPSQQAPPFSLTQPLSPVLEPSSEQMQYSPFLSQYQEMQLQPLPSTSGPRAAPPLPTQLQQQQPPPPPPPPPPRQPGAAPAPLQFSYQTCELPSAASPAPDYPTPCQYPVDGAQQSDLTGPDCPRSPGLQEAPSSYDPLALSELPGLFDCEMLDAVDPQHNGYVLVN
Chain of Serine/threonine-protein kinase pim-2 (Homo sapiens) (Q9P1W9 whole entry, looked up): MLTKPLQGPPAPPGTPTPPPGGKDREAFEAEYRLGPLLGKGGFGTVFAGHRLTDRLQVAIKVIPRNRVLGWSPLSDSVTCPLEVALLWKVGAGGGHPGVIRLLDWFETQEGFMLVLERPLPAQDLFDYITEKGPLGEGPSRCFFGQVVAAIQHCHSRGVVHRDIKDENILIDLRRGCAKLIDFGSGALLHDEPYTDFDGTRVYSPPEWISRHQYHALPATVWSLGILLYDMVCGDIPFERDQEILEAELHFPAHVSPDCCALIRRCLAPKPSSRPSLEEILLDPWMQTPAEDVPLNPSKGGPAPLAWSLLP

## Fc1ccc(Nc2nccc(-c3c(-c4ccc(C(F)(F)F)cc4)nn4ncccc34)n2)cc1F
[1]
  inhibition: 5.02%
[2]
  inhibition: -0.88%
[3]
  inhibition: -1%
[4]
  inhibition: 0.6%
[5]
  inhibition: -0.23%
[6]
  inhibition: 5.43%
[7]
  inhibition: 3.1%
[8]
  inhibition: 3.76%
[9]
  inhibition: 2.08%
[10]
  inhibition: -0.07%

## COC(=O)Nc1nc2ccc(Oc3ccc(NC(=O)Nc4cc(C(F)(F)F)ccc4F)cc3)cc2s1
[1]
  inhibition: 0.12%
[2]
  inhibition: 0.39%
[3]
  inhibition: 0.5%
[4]
  inhibition: 0.07%
[5]
  inhibition: -0.36%
[6]
  inhibition: -0.78%
[7]
  inhibition: 0.54%
[8]
  inhibition: 0.97%
[9]
  inhibition: -6.65%
[10]
  inhibition: -0.35%

## Nc1ncnc2occ(-c3ccc(NC(=O)Nc4cc(C(F)(F)F)ccc4F)cc3)c12
[1]
  inhibition: 0.09% and 1.14%
[2]
  inhibition: 0.34% and 0.04%
[3]
  inhibition: -1.35% and 1.44%
[4]
  inhibition: -0.03% and -0.81%
[5]
  inhibition: -1.65% and -0.72%
[6]
  inhibition: 5.31% and -3.84%
[7]
  inhibition: 6.74% and 3.25%
[8]
  inhibition: 6.29% and -4.61%
[9]
  inhibition: 1.48% and -6.22%
[10]
  inhibition: 0.47% and 0.44%

## CC(C)c1ccc(-c2cc(-c3c[nH]nc3-c3ccccn3)ccn2)cc1
[1]
  inhibition: -0.1%
[2]
  inhibition: 0.23%
[3]
  inhibition: -0.66%
[4]
  inhibition: 0.04%
[5]
  inhibition: -0.19%
[6]
  inhibition: 0.32%
[7]
  inhibition: 0.87%
[8]
  inhibition: -2.6%
[9]
  inhibition: -1.02%
[10]
  inhibition: 0.97%

## Cc1ccc(-c2cc3c(NC(=O)C4CC4)ncnc3o2)cc1
[1]
  inhibition: 1.12%
[2]
  inhibition: -0.12%
[3]
  inhibition: 4.13%
[4]
  inhibition: 0.83%
[5]
  inhibition: 0.27%
[6]
  inhibition: 6.5%
[7]
  inhibition: 7.93%
[8]
  inhibition: -1.22%
[9]
  inhibition: 3.33%
[10]
  inhibition: 3.64%

## CCCNc1cccc(-n2ncc3c(N/N=C/c4ccncc4)ncnc32)c1
[1]
  inhibition: 0.32%
[2]
  inhibition: 3.58%
[3]
  inhibition: 4.06%
[4]
  inhibition: 0.95%
[5]
  inhibition: 1.6%
[6]
  inhibition: 3.14%
[7]
  inhibition: 9.54%
[8]
  inhibition: -0.68%
[9]
  inhibition: 21.1%
[10]
  inhibition: 2.22%

## CCS(=O)(=O)c1ccc(OC)c(Nc2ncc(-c3cccc(F)c3)o2)c1
[1]
  inhibition: 0.08%
[2]
  inhibition: 0.31%
[3]
  inhibition: 3.65%
[4]
  inhibition: 2.11%
[5]
  inhibition: 2.01%
[6]
  inhibition: 7.36%
[7]
  inhibition: 29.4%
[8]
  inhibition: 8.6%
[9]
  inhibition: 36.7%
[10]
  inhibition: 5.98%

## COc1ccccc1-c1cc(/C=C2\C(=O)Nc3ncc(Br)cc32)cc(Br)c1O
[1]
  inhibition: -0.06%
[2]
  inhibition: -1.67%
[3]
  inhibition: -1.54%
[4]
  inhibition: 1.35%
[5]
  inhibition: 0.67%
[6]
  inhibition: 3.09%
[7]
  inhibition: 9.01%
[8]
  inhibition: 0.5%
[9]
  inhibition: 10.4%
[10]
  inhibition: 0.53%

## O=C(O[C@H]1CN[C@H](C#Cc2cc3ncnc(Nc4ccc5c(cnn5Cc5ccccc5)c4)c3s2)C1)N1CCOCC1
[1]
  inhibition: -0.51%
[2]
  inhibition: -0.77%
[3]
  inhibition: -0.59%
[4]
  inhibition: -0.48%
[5]
  inhibition: -1.44%
[6]
  inhibition: -1.61%
[7]
  inhibition: -0.04%
[8]
  inhibition: -3.57%
[9]
  inhibition: 1.23%
[10]
  inhibition: -0.69%

## CS(=O)(=O)CCNCc1ccc(-c2ccc3ncnc(Nc4ccc(OCc5cccc(C(F)(F)F)c5)cc4)c3c2)o1
[1]
  inhibition: -0.48%
[2]
  inhibition: 1.17%
[3]
  inhibition: 4.36%
[4]
  inhibition: 1.34%
[5]
  inhibition: 1.44%
[6]
  inhibition: 1.69%
[7]
  inhibition: 7.19%
[8]
  inhibition: 6.4%
[9]
  inhibition: 8%
[10]
  inhibition: 3.15%

## CCn1c(-c2nonc2N)nc2cncc(C(=O)NCCNC)c21
[1]
  inhibition: 18.8%
[2]
  inhibition: 26.3%
[3]
  inhibition: 69.3%
[4]
  inhibition: 1.39%
[5]
  inhibition: 1.58%
[6]
  inhibition: 3.17%
[7]
  inhibition: 9.07%
[8]
  inhibition: 2.51%
[9]
  inhibition: 6.02%
[10]
  inhibition: 4.08%

## Cc1nnc(-c2cccc(-c3ccc(C(=O)NCC4CC4)cc3)c2)o1
[1]
  inhibition: 1.27%
[2]
  inhibition: 1.21%
[3]
  inhibition: 5.19%
[4]
  inhibition: 2.14%
[5]
  inhibition: 4.28%
[6]
  inhibition: 7.04%
[7]
  inhibition: 10.7%
[8]
  inhibition: 12.9%
[9]
  inhibition: 5.76%
[10]
  inhibition: 2.51%

## c1cnn2ncc(-c3ccnc(NCCCN4CCOCC4)n3)c2c1
[1]
  inhibition: -1.06%
[2]
  inhibition: -0.56%
[3]
  inhibition: -0.85%
[4]
  inhibition: 1.09%
[5]
  inhibition: 1.07%
[6]
  inhibition: 3.47%
[7]
  inhibition: 6.56%
[8]
  inhibition: 3.35%
[9]
  inhibition: 2.87%
[10]
  inhibition: 0.82%

## O=C(O[C@H]1CN[C@H](C#Cc2cc3ncnc(Nc4ccc5c(ccn5Cc5cc(F)ccc5F)c4)c3s2)C1)N1CCOCC1
[1]
  inhibition: 0.17%
[2]
  inhibition: -1.4%
[3]
  inhibition: -2.6%
[4]
  inhibition: 1.04%
[5]
  inhibition: 0.93%
[6]
  inhibition: 5.35%
[7]
  inhibition: 7.23%
[8]
  inhibition: 2.92%
[9]
  inhibition: 7.13%
[10]
  inhibition: 2.75%

## Cc1c2ccc(N(C)c3ccnc(Nc4cccc(S(N)(=O)=O)c4)n3)cc2nn1C
[1]
  inhibition: -3.16%
[2]
  inhibition: -1.16%
[3]
  inhibition: -2.47%
[4]
  inhibition: 1.9%
[5]
  inhibition: 1.08%
[6]
  inhibition: 4.24%
[7]
  inhibition: 27.6%
[8]
  inhibition: 3.64%
[9]
  inhibition: 9.51%
[10]
  inhibition: 4.99%

## COc1ccc2ncn(-c3cc(O[C@H](C)c4ccccc4C(F)(F)F)c(C(N)=O)s3)c2c1
[1]
  inhibition: 0.75%
[2]
  inhibition: 1.24%
[3]
  inhibition: 7.53%
[4]
  inhibition: -0.11%
[5]
  inhibition: -0.07%
[6]
  inhibition: -1.94%
[7]
  inhibition: 15.9%
[8]
  inhibition: 4.06%
[9]
  inhibition: 5.38%
[10]
  inhibition: 1.28%

## CCOc1ccc2c(-c3ccnc(Nc4cc(OC)cc(C(F)(F)F)c4)n3)cnn2n1
[1]
  inhibition: -0.11%
[2]
  inhibition: 1.13%
[3]
  inhibition: 1.42%
[4]
  inhibition: -0.27%
[5]
  inhibition: -0.8%
[6]
  inhibition: 2.02%
[7]
  inhibition: 6.72%
[8]
  inhibition: -0.16%
[9]
  inhibition: 2.02%
[10]
  inhibition: -0.57%

## O=C1Nc2ccccc2/C1=C1\CCc2cc(O)ccc21
[1]
  inhibition: 1.46%
[2]
  inhibition: -1.28%
[3]
  inhibition: 3.83%
[4]
  inhibition: 1.7%
[5]
  inhibition: 2.07%
[6]
  inhibition: 2.74%
[7]
  inhibition: 18.1%
[8]
  inhibition: 5.12%
[9]
  inhibition: 21%
[10]
  inhibition: 1.68%

## COc1cc(Nc2ncc(-c3ccccc3)o2)cc(OC)c1
[1]
  inhibition: 0.6%
[2]
  inhibition: 0.03%
[3]
  inhibition: -0.34%
[4]
  inhibition: 1.24%
[5]
  inhibition: 2.34%
[6]
  inhibition: 6.1%
[7]
  inhibition: 20.6%
[8]
  inhibition: 7.38%
[9]
  inhibition: 33.8%
[10]
  inhibition: 2.71%

## COc1ccc(Nc2ncc(-c3ccccc3)o2)cc1OC
[1]
  inhibition: 1.95%
[2]
  inhibition: 0.89%
[3]
  inhibition: 1.57%
[4]
  inhibition: -0.17%
[5]
  inhibition: -1.05%
[6]
  inhibition: 2.55%
[7]
  inhibition: 28.9%
[8]
  inhibition: 1.69%
[9]
  inhibition: 39%
[10]
  inhibition: -0.12%

## CS(=O)(=O)CCNCc1ccc(-c2ccc3ncnc(Nc4ccc(OCc5ccccc5)cc4)c3c2)o1
[1]
  inhibition: 0.74%
[2]
  inhibition: 0.79%
[3]
  inhibition: 1.6%
[4]
  inhibition: 1.45%
[5]
  inhibition: 1.42%
[6]
  inhibition: 4.11%
[7]
  inhibition: 9.04%
[8]
  inhibition: 3.65%
[9]
  inhibition: 6.41%
[10]
  inhibition: 3.64%

## CS(=O)(=O)CCNCc1ccoc1-c1ccc2ncnc(Nc3ccc(OCc4ccccc4)cc3)c2c1
[1]
  inhibition: -0.21%
[2]
  inhibition: 0.58%
[3]
  inhibition: -0.84%
[4]
  inhibition: 0.44%
[5]
  inhibition: 0.78%
[6]
  inhibition: 2.99%
[7]
  inhibition: 4.48%
[8]
  inhibition: -0.71%
[9]
  inhibition: -0.59%
[10]
  inhibition: 0.39%

## NS(=O)(=O)c1cccc(N/C=C2\C(=O)Nc3ccccc32)c1
[1]
  inhibition: 0.69%
[2]
  inhibition: -0.71%
[3]
  inhibition: -2.38%
[4]
  inhibition: 1.17%
[5]
  inhibition: 1.53%
[6]
  inhibition: 5.29%
[7]
  inhibition: 10.8%
[8]
  inhibition: -0.72%
[9]
  inhibition: 11.3%
[10]
  inhibition: 3.79%
